Data as given in PubChem BioAssay (NCI).
Compounds without any hit were thinned out: in the full panel of roughly 79,000, 15% have a hit. No stated cut-off is given here; in the data, active means growth inhibition above about 70%; inactive means the rest.

What was measured:
[1] = NCI Yeast Anticancer Drug Screen. Data for the rad50 strain (AID 155);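 further: 0% = growth of vehicle-only cultures of the same strain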; details: S. cerevisiae rad50 strain growth inhibition; at 50.0 µM; stronger effect = higher value
Method in brief: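 Compounds were tested on a yeast strain with an engineered DNA damage repair alteration; the reported value is growth inhibition normalised to vehicle treatment.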

[2] = NCI Yeast Anticancer Drug Screen. Data for the mec2-1 strain (AID 157); details: S. cerevisiae mec2-1 strain, at 50.0 µM, stronger effect = higher value
Method in brief: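 Readout is yeast growth inhibition, normalised to vehicle-treated controls, in the mec2-1 strain exposed to compound.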

[3] = NCI Yeast Anticancer Drug Screen. Data for the sgs1 mgt1 strain (AID 161);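 further: 0% = growth of cultures given vehicle only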; details: S. cerevisiae sgs1 mgt1 strain, at 50.0 µM, stronger effect = higher value
Method in brief: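 This yeast growth screen uses a strain with defined DNA-repair lesions; compound-treated growth is compared with vehicle-treated growth.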

[4] = NCI Yeast Anticancer Drug Screen. Data for the cln2 rad14 strain (AID 165);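 further: 0% = growth equal to vehicle treated cultures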; details: S. cerevisiae cln2 rad14 strain, at 50.0 µM, stronger effect = higher value
Method in brief: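 Relative to vehicle controls, growth inhibition of compound-treated cln2 rad14 yeast was recorded.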

[5] = NCI Yeast Anticancer Drug Screen. Data for the bub3 strain (AID 167); details: S. cerevisiae bub3 mutant strain, at 50.0 µM, stronger effect = higher value
Method in brief: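 Growth of a checkpoint-deficient yeast mutant is measured after compound exposure. Values represent inhibition relative to vehicle.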

[6] = NCI Yeast Anticancer Drug Screen. Data for the mlh1 rad18 strain (AID 175); details: S. cerevisiae mlh1 rad18 strain growth inhibition; at 50.0 µM; stronger effect = higher value
Method in brief: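 Test agents were incubated with a yeast strain of defined genotype (DNA damage repair defect). Inhibition of growth was derived by comparison with vehicle-exposed cultures.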

Measured: growth inhibition

Cc1c(Cl)cccc1NC(=O)OC/C=C/c1ccccc1
inactive: [1] 3.2% | [2] 33.2% | [3] 14.8% | [4] -9.35% | [5] 5.6% | [6] -10.9%

CCCCOC(=O)c1ccc(NC(=O)Nc2c(C)cccc2C)cc1
inactive: [1] -0.65% | [2] -4.4% | [3] 27.3% | [4] -6.2% | [5] 30.9% | [6] 25%

Nc1nc(N)c2nc3c(nc2n1)CCCC3
inactive: [1] -15.9% | [2] -35.7% | [3] -18.3% | [4] 8.95% | [5] -13.1% | [6] -25.7%

Cc1cc(NN)c2cc3c(cc2n1)OCO3
inactive: [1] 12.4% | [2] -2.6% | [3] 5.05% | [4] -46% | [5] -5.7% | [6] 24.1%

CCCCn1cnc2c(N)ncnc21
inactive: [1] -0.05% | [2] -7.75% | [3] -5.45% | [4] -18.1% | [5] 1.45% | [6] -15.5%

CCCCS(=O)(=O)c1ccc(Cl)cc1
inactive: [1] -2.65% | [2] -13.9% | [3] -4.45% | [4] -16% | [5] -3.9% | [6] 21.9%

Cc1ccc(-c2nc3ccccc3c(=O)o2)cc1
inactive: [1] 11.4% | [2] -9.05% | [3] -6.05% | [4] -8.6% | [5] 4.75% | [6] 14.3%

C[Si](C)(C)c1ccc(CC2(Cc3ccc([Si](C)(C)C)cc3)CCNC2)cc1
inactive: [1] -32.9% | [2] -39% | [3] -19.9% | [4] 3.75% | [5] -10.2% | [6] -25.9%

CN1N=C(N)c2cn(C3OC(COP(=O)(O)O)C(O)C3O)c3ncnc1c23 (stereo unspecified)
inactive: [1] -16.2% | [2] 1.2% | [3] 4.7% | [4] -22.8% | [5] 11.3% | [6] -9.05%

CCCCCCCCCCCCCCCCCC(=O)N/N=C/c1cc(OC)ccc1OC
inactive: [1] 1.55% | [2] 0.05% | [3] -0.05% | [4] -25.2% | [5] -0.6% | [6] -28.9%

COc1ccc(Cc2cc3c(cc2OCCOC(C)=O)OCO3)cc1
inactive: [1] 16.8% | [2] 11.3% | [3] 10.4% | [4] 0.05% | [5] 15.2% | [6] 23.4%

COc1ccccc1C(CC(=O)c1ccccc1)Sc1ccccc1N (stereo unspecified)
inactive: [1] 26.9% | [2] 33.9% | [3] 38.8% | [4] 4.1% | [5] 26.4% | [6] 12.3%

NCCCc1c(-c2ccccc2)nc(N)[nH]c1=O
inactive: [1] -3.15% | [2] -15% | [3] -35.5% | [4] -28.4% | [5] -58% | [6] -3.05%

C/C=C/Cc1ccc(O)cc1
inactive: [1] 4.9% | [2] -6% | [3] -1% | [4] -25.4% | [5] -1.4% | [6] -1.05%

Cc1ccc(CC2CC(=O)c3ccccc3C2=O)cc1 (stereo unspecified)
inactive: [1] -7.6% | [2] 2.95% | [3] -4.55% | [4] -13.9% | [5] 3.65% | [6] -16.4%

COc1c(C)c(C)c(OC(C)=O)c(C)c1COC(C)=O
inactive: [1] 53.9% | [2] 23.8% | [3] 33.2% | [4] 25.6% | [5] 42.9% | [6] 64.7%

Cc1ccccc1-n1c(=S)[nH]c2c(sc(=O)n2-c2ccccc2C)c1=O
inactive: [1] 3.95% | [2] -7.9% | [3] 0.8% | [4] 17.6% | [5] 0.1% | [6] -11.4%

O=[N+]([O-])c1cc2c(cc1O)[nH]c1cccc([N+](=O)[O-])c12
inactive: [1] -2.25% | [2] -11.4% | [3] -42.5% | [4] 21.1% | [5] -15.8% | [6] -22.6%

O=[N+]([O-])c1ccc(Sc2c3ccccc3nc3ccccc23)cn1
inactive: [1] 21.1% | [2] 27.4% | [3] -12.5% | [4] 7.65% | [5] -14.8% | [6] -18.4%

O=C(CN1C(=O)c2ccccc2C1=O)OCC1CCCN2CCCCC12 (stereo unspecified)
inactive: [1] 16.6% | [2] -3.3% | [3] 4.9% | [4] -3.55% | [5] -6.25% | [6] -29.4%

O=c1c(SCc2ccc(Cl)cc2)c(N2CCCCC2)cnn1-c1ccccc1
inactive: [1] 20.5% | [2] 19.4% | [3] 10.8% | [4] 34% | [5] 9.3% | [6] 15.1%
